Screens from PubChem.
AMA1 RON2 block: AMA1-RON2 (P. falciparum) interaction inhibition; AlphaScreen AMA1-biotinylated RON2 peptide binding; Potency, µM (titrated, usually from 58.2 µM), without a hit: top-dose activity change, negative = inhibition, most hits filed as inhibitors; 0.2% of 360,000 active; AID 720542;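 further: potency means the concentration at half of the fitted maximal effect; 0% = vehicle wells and -100% = peptide control; nearly all actives have a fitted effect of over 45% in size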
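AMA1 (3D7) with his tag at 25 nM final met compounds first, then biotinylated RON2 peptide at 25 nM; detection used donor plus acceptor beads, 10 µg/mL apiece, read by AlphaScreen after 30 min at room temperature.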
HCV inh: inhibitors of hepatitis C virus infection | Potency, µM (series often up to 41.8 µM), for inactives: at the highest dose activity change, negative = inhibition, usual class: inhibitors | 3.4% of 340,000 active | Huh7.5.1 HCVcc-Cre infection, luciferase reporter, 44 h; further: potency means the concentration at half of the fitted maximal effect; on the % scale 0 is the no-effect control and ±100 the full control effect
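Reporter virus HCVcc-Cre (~0.5 moi) infects cells exposed to compound; seeding density 1,000 cells/well with 4 h settling beforehand. Luminescence, 15 sec read, taken 44 h post-infection following a 15 min RT substrate incubation.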
Pf growth 96h: P. falciparum growth inhibition at 96 hour, primary screen for plastid delayed-death inhibitors; Potency, µM (highest dose often 28.7 µM), for inactives: at the top dose activity change, negative = inhibition, hits mostly inhibitors; AID 504834; P. falciparum luciferase reporter growth, 96 h; 6.9% of 320,000 active; further: potency means the concentration at half of the fitted maximal effect; on the % scale 0 is the no-effect control and ±100 the full control effect
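P. falciparum expressing integrated firefly luciferase, in erythrocytes at 2% hematocrit, 0.05% parasitemia, incubated with compounds 96 h at 37 C, 5% CO2. Growth inhibition read as loss of luminescence; two-generation exposure targets delayed-death apicoplast inhibitors.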
Pf growth 48h: inhibits P. falciparum growth in the first generation, 48 h; 5.9% of 310,000 active; Potency, µM (top dose mostly 28.7 µM), for inactives: top-dose activity change, negative = inhibition, most hits filed as inhibitors; P. falciparum luciferase growth in erythrocytes, 48 h; AID 504832; further: potency means the concentration at half of the fitted maximal effect; on the % scale 0 is the no-effect control and ±100 the full control effect
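Here the parasites carry a stable luciferase gene and grow inside erythrocytes in Albumax-based RPMI medium with compound for one erythrocytic cycle. Activity is scored as loss of luminescent signal.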
Shiga inhibitor: Shiga toxin inhibition | Vero cells, Shiga toxin protein synthesis inhibition reporter | inhibition, % at 38.7 µM | 9.2% of 290,000 active; in the data active means inhibition mostly above about 28%, no sharp cut-off; inactive means mostly below about 43%; further: 0% is about no effect
Cycloheximide cs: counter-screen hit for Shiga toxin inhibitors, cycloheximide | cell reporter, cycloheximide protein synthesis inhibition counterscreen | max response, % | 12% of 300,000 active | AID 2314; in the data active means max response mostly above about 13%, no sharp cut-off; inactive means mostly below about 14%; further: read at 38.3 µM for the half of the compounds with a filed dose; 0% is about no effect
* = called active by the depositor; ? = inconclusive; . = no result shown; ! = not active in a repeat; [ ] = remark or other dose. Only some compounds are listed: those with a hit (about 21% of all), similar ones and a draw of the others. Unless noted, the call rests on the fitted dose curve; in most records, active means well fitted curve in the direction sought with a large enough effect; inconclusive means small, poorly fitted or top-dose-only effect, or another doubt; inactive means no such curve, though single readings can be large; an effect the other way counts as inactive or inconclusive.

SMILES | AMA1 RON2 block | HCV inh | Pf growth 96h | Pf growth 48h | Shiga inhibitor | Cycloheximide cs
O=C(Cn1c(-c2ccco2)nc2ccccc21)N1CCCCC1 | -2.9% | -11.1% | 30.6% | -2.3% | -7.9 | 9.0
CC1=C(C(=O)OC2CCCC2)C(c2ccc(C)o2)C2=C(CC(c3cccs3)CC2=O)N1 (configuration not stated) | -5.9% | ? | 10.3% | 9.28µM* | 25.2 | 7.6
C=CCc1cccc(/C=N/NC(=O)CN2CCN(Cc3ccccc3)CC2)c1O | . | . | . | . | -6.3 | -6.5
COCC(=O)n1nc(-c2ccccc2)nc1NCc1ccccc1 | -6.7% | 11.0% | ? | 2.9% | 62.9 | 24.8*
Cc1ccc(C(=O)NCc2ccco2)cc1[N+](=O)[O-] | -23.7% | 7.0% | 29.4% | -0.8% | -6.5 | 10.2
CCN(CC)CCN(C(=O)c1ccccc1OC)c1nc2ccc(F)cc2s1 | -4.6% | ? | ? | 12.1% | 59.1 | 20.5*
Cc1ccc(Sc2ncccc2O)cc1 | -1.2% | 5.3% | . | . | . | .
Cc1cc(OCC(=O)NCC(O)c2ccccc2)c2c3c(c(=O)oc2c1)CCC3 (configuration not stated) | -6.2% | -28.9% | -78.8% | ? | 1.9 | -2.0
NC(=O)C1CC(=O)N(c2ccc(OCc3ccc(Cl)c(Cl)c3)cc2)C1 (configuration not stated) | -4.4% | . | . | . | . | .
Cc1cc(C(=O)OCC(=O)N2CCc3ccccc32)c(C)o1 | 33.7% | 13.7% | . | 97.1% | 37.0 | 25.1*
COc1ccc(NC(=O)CSc2nc3sc4c(c3c(=O)n2-c2ccc(OC)cc2)CCN(C)C4)cc1 | -15.3% | ? | ? | ? | 33.5 | 11.0
CC(c1ccccc1)C(Cc1nc2ccccc2[nH]1)c1nc2ccccc2[nH]1 (configuration not stated) | . | . | -17.3% | 7.38µM* | -3.1 | -1.5
Cc1ccc(-n2ncc3c2CCCC3NC(=O)CCc2cnn(C)c2)cc1C (configuration not stated) | 5.6% | -3.4% | ? | 4.8% | 11.4 | 6.4
COc1ccc(N=Nc2c(C)n[nH]c2C)cc1 | -19.7% | ? | 52.3% | 52.7% | 119.0* | 28.6*
NC(=O)NOCc1ccccc1F | -1.0% | 14.3% | ? | 23.6% | 13.0 | 3.2
O=C(Nc1ccc(Cl)cc1)c1ccc(Br)cc1F | 14.1% | -24.9% | 137.8% | 125.5% | 86.4* | 43.5*
O=C1NC(=O)/C(=C/c2ccccc2Cl)N1 | 0.9% | 4.3% | ? | . | -8.8 | -0.8
CCOc1ccc(OCC)c(NC(=O)CN(c2ccc(OC)cc2)S(=O)(=O)c2c(C)noc2C)c1 | -11.2% | ? | ? | 13.1µM* | 7.2 | 10.1
Cc1ccc(C(=O)OCC(=O)NNC(=O)c2ccc([N+](=O)[O-])cc2)o1 | 83.2% | 18.6% | -21.6% | 15.3% | . | .
COc1ccc(-c2oc3ccc(-c4cc(OC)c(OC)c(OC)c4)cc3c2-c2ccc(OC)cc2)cc1 | -3.8% | -2.5% | . | . | . | .
COc1ccc(-c2oc3ccc(-c4cc(OC)c(OC)c(OC)c4)cc3c2-c2ccc(OC)nc2)cc1 | -0.2% | 2.6% | 3.29µM* | ? | -1.6 | -1.1
O=C(O)C1NCCc2ccccc21 (configuration not stated) | 18.0% | 18.8% | 25.4% | ? | -4.6 | -6.0
O=C(CSc1nc2ccccc2n1CCc1ccccc1)c1ccc(O)c(O)c1 | -16.8% | 5.7% | ? | 0.2% | 16.3 | 12.3*
CCOC(=O)c1cc2ccc(OC)cc2oc1=O | 24.8% | 9.5% | 65.9% | 11.6% | 65.6* | 18.4*
COc1ccc(-c2[nH]c3ccccc3c2SCCNC(=O)c2cc3ccccc3oc2=O)cc1 | -7.6% | 4.9%[8.37 µM] | 9.28µM* | -18.5% | -12.1 | -2.4
SMILES | AMA1 RON2 block | HCV inh | Pf growth 96h | Pf growth 48h | Shiga inhibitor | Cycloheximide cs
NC(=O)c1ccc(C(F)(F)F)n(Cc2ccc(Cl)cc2)c1=O | 9.0% | ? | ? | -0.9% | -8.4 | 24.7*
CCc1nc2c(OCc3ccc(C(F)(F)F)cc3)cccn2c1N(C)C(=O)c1ccncc1 | -3.7% | . | . | . | . | .
Cc1ccc([N+](=O)[O-])cc1S(=O)(=O)Nc1cccc(S(=O)(=O)NC2=NCCC2)c1 | -21.5% | 10.9% | . | . | . | .
N=c1c(C(=O)NCC2CCCO2)cc2c(=O)n3ccccc3nc2n1Cc1ccc(Cl)cc1 (configuration not stated) | 17.5% | ? | ? | 10.4µM* | -4.3 | -1.6
CCC(=O)N1CCC(C)(C(=O)NCc2ccc(F)cc2)C1 (configuration not stated) | -0.7% | . | . | . | . | .
CCN(C(=O)COC(=O)/C(=C/c1ccccc1)NC(C)=O)c1c(N)n(Cc2ccccc2)c(=O)[nH]c1=O | -2.1%[11.6 µM] | 11.5% | . | . | . | .
CC(c1ccccc1)n1cncc1C(=O)O (configuration not stated) | -9.3% | 15.1% | 1.47µM* | 4.1% | 13.4 | -1.3
COc1ccc(C(=O)NC(=S)NNC(=O)c2ccc(O)cc2)cc1[N+](=O)[O-] | 79.7% | -0.2% | -2.5% | 16.3% | 85.9* | 39.5*
CCn1c2ccccc2c2cc(/C=N/n3c(C)nnc3C)ccc21 | -5.0% | 3.55µM* | . | -4.6% | -35.6 | 0.7
CN1[C@H]2CC(OC(=O)[C@H](CO)c3ccccc3)C[C@H]1[C@H]1O[C@H]12 (some centres not stated) | . | . | -15.6% | -4.0% | . | .
CCOC(=O)c1ccc(NC(=S)NC(=O)c2nn(CC)cc2Br)cc1 | 11.0% | 10.7% | 3.2% | 9.8% | 18.0 | -2.5
CC(C)(C)NC(=O)c1ccncc1 | 3.1% | 10.1% | 10.4µM* | . | -6.1 | -1.9
CC1(C)CC(=O)c2cc(OCC(=O)N3CCCCCC3)ccc2O1 | 1.2% | 6.4% | 13.1µM* | ? | 80.0* | 56.8*
COc1ccc(C(=O)NNC(=O)CCn2nnc(-c3ccc(C)cc3)n2)cc1OC | 118.8% | 8.5% | 39.6% | 33.3% | 1.7 | -1.6
CCOc1ccc(OCc2ccc(C(=O)Nc3ccc(Cl)cn3)o2)cc1 | 0.0% | ? | -5.2% | -11.9% | 33.9* | 15.3
CN(C)S(=O)(=O)c1ccc(NC(=O)C2CC(=O)N(Cc3ccccc3)C2)cc1 (configuration not stated) | 9.3% | -8.4% | 6.1% | 14.8% | 25.7 | -5.2
c1ccc(N2CCN(c3ccccc3)C2c2cccs2)cc1 | -10.7% | 6.3% | . | -16.4% | 93.7* | 30.1*
CCOc1ccc(OCC)c(NC(=O)CN(c2ccc(C)cc2)S(=O)(=O)c2c(C)noc2C)c1 | 0.0% | ? | 33.6% | . | 12.1 | 13.7
COc1ccc(-n2c(SCC(C)=O)nc3sc(C)c(C)c3c2=O)cc1 | 0.6% | -6.1% | ? | -33.4% | . | -3.2
CCOc1ccccc1NC(=O)Nc1ccc2c(c1)CCC2 | -9.6% | 12.6µM* | ? | 11.9% | 53.5* | 38.8*
